Experiment [1] is described as follows: qHTS RealTime-Glo MT Cell Viability Assay in HEK293 cells - 16 hour (AID 1224872). Also: nearly all actives have a fitted effect of over 50% in size. Also: potency is read from the fitted curve at half-maximal effect. The procedure, abridged:
(§1)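 Reads taken at 0, 8, 16, 24, 32 and 40 h from the same wells. HEK293 cells (600/well) carried RealTime-Glo reagents from seeding, with compound added after a 5 h settle at 37 C.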
For orientation: qHTS replaces the single test concentration by a dilution series.

Experiment [2] is described as follows: qHTS RealTime-Glo MT Cell Viability Assay in HEK293 cells - 40 hour (AID 1224874). Also: potency is read from the fitted curve at half-maximal effect; nearly all actives have a fitted effect of over 50% in size. As to conditions: RealTime-Glo luminescence; max response: hits give low values. The procedure, abridged:
(§2)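 600 cells/well were plated with the nonlytic NanoLuc/prosubstrate reagent, pre-incubated 5 h, then given 23 nL of compound in DMSO. Incubation at 37 C for 40 h, with luminescence from viable-cell-reduced substrate read repeatedly from 0 h.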

Experiment [3] can be described thus: A CellTox Green Cytotoxicity Assay to monitor cytotoxicity in HEK293 cells - 24 hour (AID 1224875). Also: series mostly up to about 77 µM; nearly all actives have a fitted effect of over 45% in size. A digest of the protocol: (§3)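 HEK293 cells, 600/well, were preincubated 5 hours and then exposed to compounds at 37 C for up to 40 hours. A cell-impermeant cyanine dye staining dead-cell DNA was read by fluorescence at 0, 8, 16, 24, 32 and 40 h time points.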
Experiment [4] can be described thus: qHTS RealTime-Glo MT Cell Viability Assay in HepG2 cells - 32 hour (AID 1224877). Also: nearly all actives have a fitted effect of over 55% in size. Also: potency is read from the fitted curve at half-maximal effect. A digest of the protocol: (§4)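 HepG2 suspension premixed with RealTime-Glo reagents is plated at 600 cells per well and left 5 h at 37 C/5% CO2. Compounds in DMSO then go in, and bioluminescence reflecting viable cell number is recorded over 40 h.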
Experiment [5] is described as follows: A CellTox Green Cytotoxicity Assay to monitor cytotoxicity in HepG2 cells - 24 hour (AID 1224878). Also: nearly all actives have a fitted effect of over 45% in size. Also: potency is read from the fitted curve at half-maximal effect. The procedure, abridged: (§5)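 HepG2 cells, 600/well, preincubated 5 h with CellTox Green dye, then exposed to Tox21 compounds in DMSO at 37 C for up to 40 h. Dead-cell DNA fluorescence read at the indicated time point.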
Experiment [6] can be described thus: qHTS RealTime-Glo MT Cell Viability Assay in HEK293 cells - 0 hour (AID 1224880). Also: top concentration of the series differs between compounds; nearly all actives have a fitted effect of over 45% in size. A digest of the protocol: as §2
The nature of experiment [7]: A CellTox Green Cytotoxicity Assay to monitor cytotoxicity in HEK293 cells - 32 hour (AID 1224881). Also: nearly all actives have a fitted effect of over 40% in size. A digest of the protocol:
as §3

Experiment [8] can be described thus: A CellTox Green Cytotoxicity Assay to monitor cytotoxicity in HEK293 cells - 8 hour (AID 1224884). Also: nearly all actives have a fitted effect of over 35% in size. The procedure, abridged: as §3
A short description of experiment [9]: qHTS RealTime-Glo MT Cell Viability Assay in HepG2 cells - 16 hour (AID 1224885). Also: nearly all actives have a fitted effect of over 50% in size. Also: potency is read from the fitted curve at half-maximal effect. A digest of the protocol: as §4
Experiment [10] is described as follows: qHTS RealTime-Glo MT Cell Viability Assay in HEK293 cells - 24 hour (AID 1224886). Also: nearly all actives have a fitted effect of over 50% in size. Also: potency is read from the fitted curve at half-maximal effect. The procedure, abridged: as §1
Experiment [11] in a line: A CellTox Green Cytotoxicity Assay to monitor cytotoxicity in HEK293 cells - 16 hour (AID 1224888). Also: nearly all actives have a fitted effect of over 35% in size. Also: potency is read from the fitted curve at half-maximal effect. A digest of the protocol:
as §3

Experiment [12] is described as follows: A CellTox Green Cytotoxicity Assay to monitor cytotoxicity in HepG2 cells - 8 hour (AID 1224890). Also: nearly all actives have a fitted effect of over 45% in size. Also: potency is read from the fitted curve at half-maximal effect. A digest of the protocol: as §5
Experiment [13] can be described thus: qHTS RealTime-Glo MT Cell Viability Assay in HepG2 cells - 8 hour (AID 1224873). Also: nearly all actives have a fitted effect of over 55% in size. The procedure, abridged:
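HepG2 cells mixed with RealTime-Glo MT reagents (NanoLuc plus cell-permeant prosubstrate) were seeded at 600 cells/well, incubated 5 h at 37 C/5% CO2, then pinned with compounds in DMSO; nonlytic luminescence tracked viability during 40 h treatment.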

Experiment [14] can be described thus: A CellTox Green Cytotoxicity Assay to monitor cytotoxicity in HepG2 cells - 0 hour (AID 1224882). Also: nearly all actives have a fitted effect of over 35% in size. Also: potency is read from the fitted curve at half-maximal effect. A digest of the protocol:
as §5

The nature of experiment [15]: qHTS RealTime-Glo MT Cell Viability Assay in HEK293 cells - 8 hour (AID 1224887). Also: nearly all actives have a fitted effect of over 50% in size. Also: potency is read from the fitted curve at half-maximal effect. A digest of the protocol: as §2
The nature of experiment [16]: qHTS RealTime-Glo MT Cell Viability Assay in HepG2 cells - 0 hour (AID 1224889). Also: nearly all actives have a fitted effect of over 50% in size. Also: potency is read from the fitted curve at half-maximal effect. A digest of the protocol: as §4
Experiment [17] in a line: A CellTox Green Cytotoxicity Assay to monitor cytotoxicity in HepG2 cells - 16 hour (AID 1224876). Also: nearly all actives have a fitted effect of over 45% in size. Also: potency is read from the fitted curve at half-maximal effect. The procedure, abridged:
as §5

Experiment [18] can be described thus: A CellTox Green Cytotoxicity Assay to monitor cytotoxicity in HepG2 cells - 32 hour (AID 1224883). Also: nearly all actives have a fitted effect of over 50% in size. Also: potency is read from the fitted curve at half-maximal effect. A digest of the protocol: as §5
Experiment [19] is described as follows: A CellTox Green Cytotoxicity Assay to monitor cytotoxicity in HepG2 cells - 40 hour (AID 1224879). Also: nearly all actives have a fitted effect of over 40% in size. Also: potency is read from the fitted curve at half-maximal effect. A digest of the protocol: as §5

Several values for one entry are separate records, joined by “and”; a condition that tells them apart may be missing. Identical values can stand only once. Unmarked numbers belong to inactive results. Results filed as inconclusive are left out. Activity calls are given as the source filed them. Calls follow the shape of the dose curve; as a rule, active = well fitted curve in the direction sought with a large enough effect in the repeat runs; inconclusive = weak or mixed curves; inactive = no such curve, though single readings can be large; an effect the other way counts as inactive or inconclusive.

In the case of `N#CSc1ccc(N)c([N+](=O)[O-])c1`, the Potency in experiment [1] was 43.9 µM (active); in experiment [2] it was 49.3 µM (active); in [10] it was 49.3 µM (active). For the same compound, the Potency result in [3], in [4], in [5], in experiment [6], in [7] and in experiment [8] was “inactive” throughout. Also, the Potency result in [9], in [11] and in [12] was “inactive” throughout.
In the case of `O=[N+]([O-])c1cc(Cl)c(Cl)c(Cl)c1Cl`, the Potency entry in experiment [1], in experiment [13], in [4], in experiment [6], in experiment [14] and in experiment [8] was “inactive” each time. The Potency entry in experiment [9], in [10], in experiment [15], in [11], in experiment [16] and in experiment [12] was “inactive” in each case.
In the case of `CC1(C)CCC(C)(C)c2cc(C(=O)Nc3ccc(C(=O)O)cc3)ccc21`, the Potency result in experiment [1], in [13], in experiment [4], in experiment [14], in [9] and in experiment [10] was “inactive” throughout. Besides, the Potency entry in experiment [15], in experiment [11] and in [12] was “inactive” in each case.
`CCc1cc(SCc2sc(-c3ccc(C(F)(F)F)cc3)nc2CN2CCN(c3ccc(OC)cc3)CC2)ccc1OCC(=O)O`: the Potency was 19.5 µM (active) in experiment [1] and 21.9 µM (active) in experiment [10]. The Potency result in experiment [17], in experiment [5], in experiment [6], in experiment [14], in experiment [18] and in experiment [8] was “inactive” throughout. The Potency entry in experiment [11], in experiment [16] and in experiment [12] was “inactive” each time.
Regarding `CCC1=C[C@@H]2CN(C1)Cc1c([nH]c3ccccc13)[C@@](C(=O)OC)(c1cc3c(cc1OC)N(C)[C@H]1[C@@](O)(C(=O)OC)[C@H](OC(C)=O)[C@]4(CC)C=CCN5CC[C@]31[C@@H]54)C2`, the results for the Potency in experiment [1] and in experiment [2] were 23.9 µM (active) and 0.0067 µM (active), respectively. Further, the Potency result in experiment [3], in [19], in experiment [6], in experiment [7], in [14] and in experiment [18] was “inactive” in each case. The Potency entry in [8], in experiment [11], in experiment [16] and in experiment [12] was “inactive” in each case.
For `C/C=C1/C(=O)C[C@H]2[C@@H]3CCC4=CC(=O)CC[C@]4(C)[C@H]3CC[C@]12C`, the Potency was 43.5 µM (active) in experiment [1]; 43.5 µM (active) in experiment [19]; 48.8 µM (active) in [18]; 48.8 µM (active) in [10]; 24.5 µM (active) in [15]; 0.435 µM (active) in [16]. The Potency entry in [3], in [4], in [7], in experiment [14], in experiment [8] and in [11] was “inactive” throughout. Further, the Potency entry in [12] is “inactive”.
On to `COc1cc(-c2nc(NC(=O)c3cc4cc(C)cc(C)c4n3CC(=O)O)sc2CCC2CCCCC2)c(OC)cc1Cl`, for which the Potency was 22.5 µM (active) in experiment [2]; 40 µM (active) in experiment [4]; 44.9 µM (active) in [19]; 44.9 µM (active) in experiment [14]; 35.7 µM (active) in [9]; 40 µM (active) in experiment [10]. In experiment [12], the Potency is 40 µM (active). Also, the Potency entry in experiment [3], in experiment [6], in [7], in experiment [15] and in experiment [11] was “inactive” each time.
`Oc1ccc(C2(c3ccc(O)cc3)CC3CC2C2CCCC32)cc1` (stereo unspecified): the Potency result in [13], in experiment [17], in [4], in experiment [5], in experiment [6] and in experiment [14] was “inactive” in each case. Besides, the Potency result in experiment [9], in [11], in experiment [16] and in [12] was “inactive” each time. Moreover, the Potency in [2] and in [10] was 41.9 µM (active) in each case.
`OCc1c[nH]c2ccccc12`: the Potency result in [4], in experiment [5], in [6], in experiment [9], in experiment [16] and in experiment [12] was “inactive” each time.
Regarding `CN1CCC(Nc2ncc3ncnc(Nc4ccc(F)c(Cl)c4)c3n2)CC1`, the Potency result in [13], in experiment [16] and in experiment [12] was “inactive” each time. For the same compound, the Potency in [2] was 10.7 µM (active); in experiment [17], 21.3 µM (active); in experiment [5] it was 23.9 µM (active); in [19], 26.8 µM (active); in experiment [18], 26.8 µM (active); in experiment [10], 9.52 µM (active).
Turning to `CC(C)(C)CC(C)(C)c1ccc(OCCOCC[N+](C)(C)Cc2ccccc2)cc1`, the Potency in experiment [1] was 24.5 µM (active) and 21.3 µM (active); in [2], 9.76 µM (active) and 8.49 µM (active); in experiment [17], 48.9 µM (active) and 19 µM (active); in [4], 34.6 µM (active) and 9.52 µM (active); in [5] it was 38.9 µM (active) and 15.1 µM (active); in experiment [19], 24.5 µM (active) and 10.7 µM (active). For the same compound, the Potency in experiment [18] is 27.5 µM (active) and 15.1 µM (active); in [9], 54.9 µM (active) and 21.3 µM (active); in [10], 19.5 µM (active) and 9.52 µM (active); in experiment [11] it was 48.9 µM (active) and 26.8 µM (active); in [12], 26.8 µM (active). The Potency result in experiment [14] and in experiment [16] was “inactive” in each case.

For the origin of these results see PubChem BioAssay (Tox21).
